# TRPM1 prom inh: inhibitors of MITF-dependent TRPM1 promoter reporter, primary screen, cell-based, SK-MEL-5, single point, luciferase; SK-MEL-5 TRPM1 promoter luciferase, 24 h; inhibition, % at 12.5 µM; actives 0.83% (n = 330,000);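 active = mean inhibition across replicates of 60% or more, whatever share of single replicates reaches that level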
# CF NFkB block: inhibitors of PAF-induced NF-kB signaling, primary screen, cell-based, GFP fluorescence, uHTS; KKLEB NF-kB-GFP reporter, GFP fluorescence overnight; inhibition, % at 5 µM; actives 0.86% (n = 360,000); AID 588850, 2011;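 active = at least 50% inhibition at 5 µM, scaled per plate between neutral and stimulator controls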;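 note: PAF is a Pseudomonas aeruginosa culture filtrate used as stimulus; plate controls were PAF-stimulated DMSO wells for no effect and unstimulated DMSO wells for full effect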
# KKLEB tox: cytotoxicity in KKLEB CF airway cells, primary screen, cytotoxicity control for CF NF-kB inhibitor project, cell-based, uHTS, fluorescence assay plates | KKLEB CF airway cells viability, ATPlite luminescence, overnight; active compounds read low; cells stimulated with P. aeruginosa culture filtrate | activity change (cytotoxicity), % at 5 µM | actives 0.36% (n = 360,000) | AID 602141, 2011;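 active = corrected activity change at or below -50% at 5 µM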
# Peg3 promoter: Peg3 promoter-driven luciferase inhibitors, primary screen, cell-based, HeLa, luciferase luminescence; actives 1.7% (n = 360,000); inhibition, % at 20 µM; HeLa PEG-Prom luciferase reporter, overnight; AID 588405, 2011;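 active = inhibition of at least 50% at 20 µM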
# HIF-2a inh: HIF-2a reporter inhibitors, primary screen, luminescence, 786-0 RCC cells | 786-0 RCC cells HIF-2a reporter, luciferase luminescence, overnight | inhibition, % at 18.8 µM | actives 0.72% (n = 360,000);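 active = inhibition of the luminescence signal of 40% or more relative to plate controls, in a single-dose primary screen at 18.75 µM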
# Shn3 3UTR inh: reduction of Shn3 3'UTR firefly luciferase signal, primary screen, Schnurri-3 inhibitor project, cell-based, Clone20 osteoblasts, set 2. inhibition, % at 12.5 µM. Clone20 osteoblast Shn3 3'UTR firefly luciferase, 24 h. actives 0.52% (n = 360,000);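 active = mean inhibition of at least 75% with every replicate also reaching 75%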;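 note: 0% = median of neutral control wells and 100% = pilot-screen positive control compound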
# An asterisk follows results filed as active; u = inconclusive; x = no result shown. Hits are enriched below; roughly 2.8% of the tested compounds scored in any of these assays.
SMILES,TRPM1 prom inh,CF NFkB block,KKLEB tox,Peg3 promoter,HIF-2a inh,Shn3 3UTR inh
CC(C)C(NC(=O)/C(=C/c1ccco1)NC(=O)c1ccc(Br)o1)C(=O)O (stereo not given),-1.3,1.8,1.6,7.0,15.2,-14.2
CN1C(=O)C(Cl)(Cl)C(=O)c2ccccc21,10.2,53.4*,-11.5,7.6,8.2,-7.3
O=C(Nc1ccc2cn[nH]c2c1)c1c(Cl)cccc1Cl,-10.1,4.2,-4.3,-35.0,7.3,13.6
COc1ccc(/C=C2\C(=O)ON=C2c2ccccc2)cc1,21.0,-7.3,7.5,18.9,27.3,51.7
CNC(=O)CC1C(=O)N(c2ccc(Cl)cc2)C(=S)N1NC(=O)c1cccc(F)c1 (stereo not given),5.0,-3.8,17.8,-98.0,-85.0,-8.3
OCCCn1c(C2CCCN2c2nc(-c3ccc(Cl)cc3)cs2)nc2cc(Cl)c(N3CCCCC3)cc21 (stereo not given),46.2,39.4,-37.7,71.9*,9.8,52.6
CC1CCC(NC(=O)C2CCN(c3c4c(nc5ncnn35)CCC4)CC2)CC1 (stereo not given),-25.8,-0.8,-1.3,-66.6,-70.2,64.0
Cc1ccc(-c2cc(C(F)F)n3ncc(C(=O)Nc4c(C)nn(Cc5c(Cl)cccc5Cl)c4C)c3n2)cc1,23.4,76.9*,-64.8*,-20.6,8.2,59.2
CC1CNC(=S)N(c2ccccc2)C1=O (stereo not given),-6.6,-12.3,-1.4,62.3*,5.8,63.1
CC(=O)Nc1nc2c(s1)CCc1ccccc1-2,13.0,-47.9,-14.1,-41.4,-44.6,8.7
COc1ccc(-c2csc(NC(=O)c3ccc(OCC(=O)N4CCOCC4)c(OC)c3)n2)cc1OC,57.0,-7.3,-6.9,92.2*,14.8,16.2
COc1cc2sc3ccc(-c4ccc(CN5CCOCC5)cc4)cc3c(=O)c2cc1OC,1.5,-232.9,-20.2,99.2*,-183.5,12.9
COC(=O)c1cnc(Nc2nc(C(N)Cc3ccc(OC)cc3)cs2)nc1C(F)(F)F (stereo not given),x,-15.7,-4.6,24.7,9.7,9.0
O=C(N/N=C/c1c(O)ccc2ccccc12)c1cccnc1,49.3,3.9,0.4,51.8*,-10.0,85.0
COc1ccc2sc(-c3ccccc3OC)c(-c3ccc(OCCN(C)C)cc3)c2c1,27.6,14.2,-27.7,89.0*,-19.1,19.8
Cc1ccc(C(=O)NC2CCCc3c2cnn3-c2ccc(F)cc2F)cn1 (stereo not given),4.7,18.7,7.7,20.0,14.1,83.5
CCCCn1c(N)c(N(CC)C(=O)CN2C(=O)NC(C)(c3ccccc3)C2=O)c(=O)[nH]c1=O (stereo not given),0.7,-2.8,-9.8,-8.2,7.1,-23.5
COc1ccc(C2=Nn3c(nnc3-c3ccccc3F)SC2)cc1OCC1CC1,17.9,38.1,-44.4,52.7*,6.0,15.5
Cc1ccc(S(=O)(=O)n2cccc2/C=C/[N+](=O)[O-])cc1,x,-13.6,18.7,8.2,30.4,94.5*
CCCn1c(N)c(N(CCOC)C(=O)CSc2ccccc2)c(=O)[nH]c1=O,6.4,-2.8,-14.5,-1.4,2.4,3.4
CC[C@@H](C)[C@H](NC(=O)OC(C)(C)C)c1nnc(S(=O)(=O)Cc2cc(C)ccc2C)o1,54.4,72.1*,-19.3,105.2*,-67.1,u
COc1ccc(OC)c(S(=O)(=O)CC(O)COc2ccccc2Cl)c1 (stereo not given),3.1,7.1,2.9,15.3,10.0,4.3
Nc1ncnc2c(C3OC(CO)C(O)C3O)scc12 (stereo not given),82.8*,36.7,-15.0,90.1*,49.6*,97.2*
CCc1ccc(NC(=O)C2C3CCC(O3)C2C(=O)O)cc1 (stereo not given),-16.0,16.9,-9.5,-19.6,-11.9,-41.5
Cc1ccc(C)c(/C=C/C(=O)c2ccccc(=O)c2O)c1,30.3,-17.2,-10.6,17.4,71.7*,66.4
Cc1ccc(C23CC4CC(CC(CN)(C4)C2)C3)cc1,11.9,11.5,-12.6,103.0*,10.1,12.7

# Assay outcomes from PubChem BioAssay.
